Only some compounds are listed: those with a hit (about 18% of all), similar ones and a draw of the others.
CtBP-E1A blk: blocks the CtBP interaction with E1A; AlphaScreen GST-E1A/His-CtBP binding, 1536-well; hits give low values; activity change, % (no concentration beside the values); 340,000 compounds, 0.49% hits; in the data active means activity change below about -65%; inconclusive means mostly about -30% to -63%
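Steps: dispense buffer (Tris pH 8.0, NaCl 300 mM, TCEP 1 mM, BSA, Tween 20); add 5X protein mix (GST-E1A, His-CtBP, 125 nM each); pin 23 nL compound; 2 h at 37 °C, dark; add 5X beads (50 ug/mL); 1 h; read.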
TDP1 cell noCPT: qHTS for Inhibitors of human tyrosyl-DNA phosphodiesterase 1 (TDP1): qHTS in cells in absence of CPT | DT40 Tdp1-/- hTDP1 cells, no CPT, ATP luminescence, 48 h | Potency, µM (highest dose often 46.2 µM), hits mostly inhibitors | 420,000 compounds, 15% hits | AID 686978, 2013; further: nearly all actives have a fitted effect of over 55% in size
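Cells were dispensed at 400 per well, compounds added by pin tool, plates incubated ≥48 hr at 37 °C, then CellTiter-Glo added for 30 min at room temperature before luminescence reading. Line: DT40 Tdp1-/- complemented with hTDP1; camptothecin omitted.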
IL-1B inflam inh: inhibitors of inflammasome signaling (IL-1 beta secretion). THP-1 LPS/ATP IL-1B secretion, AlphaLISA, 16 h; hits give low values. activity change, % at 57.5 µM. 360,000 compounds, 4.7% hits; in the data active means activity change below about -50%; inconclusive means mostly about -30% to -49%
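Secreted IL-1B measured by AlphaLISA bead assay after 16 h compound exposure of THP-1 cells; compounds (final up to 57.5 uM) added 1 h before LPS (250 ng/mL) and ATP (1.25 mM) stimulation; lower signal means less secretion.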
DT40 TDP1 CPT: growth inhibition of DT40 Tdp1-/-;hTDP1 cells with camptothecin (screen for TDP1 inhibitors) | chicken DT40 Tdp1-/-;hTDP1 cells + 20 nM CPT, ATP luminescence, 48 h | Potency, µM (doses to about 46.2 µM), hits mostly inhibitors | 420,000 compounds, 12% hits; further: nearly all actives have a fitted effect of over 55% in size
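Cell growth measured by CellTiter-Glo luminescence after a minimum 48 h, 37 C compound exposure with 20 nM CPT in Tdp1-knockout DT40 cells stably expressing hTDP1, seeded 400/well; qHTS titration format.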
TDP1 block: blocks human tyrosyl-DNA phosphodiesterase 1; 350,000 compounds, 0.28% hits; recombinant TDP1, AlphaScreen DNA substrate cleavage; Q9NUW8; Potency, µM (highest dose often 130 µM), hits mostly inhibitors; further: nearly all actives have a fitted effect of over 40% in size
Target sequence (Q9NUW8 whole entry, looked up): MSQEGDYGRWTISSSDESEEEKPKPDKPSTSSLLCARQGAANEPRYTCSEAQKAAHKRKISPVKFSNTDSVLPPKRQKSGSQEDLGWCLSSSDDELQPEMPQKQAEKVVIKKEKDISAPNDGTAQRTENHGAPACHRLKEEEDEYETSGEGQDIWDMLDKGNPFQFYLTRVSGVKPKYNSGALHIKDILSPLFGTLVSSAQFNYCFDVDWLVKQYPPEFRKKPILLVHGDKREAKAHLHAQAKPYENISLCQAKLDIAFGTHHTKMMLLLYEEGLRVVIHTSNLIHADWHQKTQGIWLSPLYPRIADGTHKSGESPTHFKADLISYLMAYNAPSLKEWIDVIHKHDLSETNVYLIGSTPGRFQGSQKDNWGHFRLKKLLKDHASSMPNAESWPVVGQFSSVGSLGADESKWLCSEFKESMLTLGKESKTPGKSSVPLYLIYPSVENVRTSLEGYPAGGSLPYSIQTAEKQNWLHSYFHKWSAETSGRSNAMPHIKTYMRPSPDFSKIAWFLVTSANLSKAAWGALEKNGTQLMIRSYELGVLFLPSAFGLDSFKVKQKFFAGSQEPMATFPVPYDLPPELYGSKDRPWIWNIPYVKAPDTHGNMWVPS
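Signal: AlphaScreen proximity between streptavidin donor and anti-FITC acceptor beads on intact substrate. Reaction: Tdp1 1 nM, substrate 15 nM final, 5 min RT after 15 min compound preincubation.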
Six1-Eya2 blk: inhibitors of human Six1/Eya2 interaction. Q15475+O00167. AlphaScreen GST-Six1/His-Eya2 binding, biochemical; hits give low values. activity change, % (no concentration beside the values). 360,000 compounds, 0.56% hits; in the data active means activity change below about -65%; inconclusive means mostly about -30% to -63%
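Compounds are tested against tagged Six1 and Eya2 proteins bridged by glutathione donor and nickel acceptor beads; after a one-hour incubation at 37 °C without light, AlphaScreen emission is recorded.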
Numbers stand for hits; i = inactive; ? = inconclusive; nt = no result given; [ ] = another dose, or the depositor's remark. Unless noted, the call rests on the fitted dose curve; in most records, active means well fitted curve in the direction sought with a large enough effect; inconclusive means small, poorly fitted or top-dose-only effect, or another doubt; inactive means no such curve, though single readings can be large; an effect the other way counts as inactive or inconclusive.

SMILES	CtBP-E1A blk	TDP1 cell noCPT	IL-1B inflam inh	DT40 TDP1 CPT	TDP1 block	Six1-Eya2 blk
CCCC(NC(=O)CCl)c1ccccc1 (configuration not stated)	i	29µM	-92	13µM	i	i
C[C@]12c3[nH]c4cc(-c5ccco5)ccc4c3CCN1C(=O)[C@@H](CC(=O)NCCN1CCOCC1)C[C@@H]2C(=O)N1CCCCC1	i	?	i	i	i	i
Cc1ccc(S(=O)(=O)Cc2ccc(C(=O)N3CCCCCC3)o2)cc1	i	i	i	?	i	i
CCOc1cc2sc(N3CCC(C(=O)Nc4cc(C)cc(C)c4)CC3)nc2cc1Br	nt	i	nt	21µM	i	nt
C#CCOCCOCCOCCNc1nc(N2CCN(C(=O)[C@H](C)n3cc(CCCN=C(N)N)nn3)CC2)nc(N2CCN(C(=O)[C@H](CCCCN)n3cc(CCCC)nn3)CC2)n1	nt	nt	nt	nt	i	nt
N#Cc1ccc(C(=O)OCc2cccc(S(=O)(=O)N3CCOCC3)c2)cc1	i	?	i	?	i	i
Oc1cccc(/C=N/Nc2cc(N3CCCC3)nc(N3CCCC3)n2)c1	?	?	-102.1	?	i	?
COc1ccc(Cl)cc1NC(=O)Cc1ccc(NC(=O)N2CCCCc3ccccc32)cc1	nt	21µM	nt	18µM	i	nt
CCN(C[C@H]1N[C@@](C)(C(=O)OC)[C@H]2C(=O)N(C)C(=O)[C@@H]12)C(C)=O	i	i	i	i	i	i
O=C(O)[C@H]1[C@H]2C[C@H]3c4[nH]c5ccccc5c4CCN3C[C@@H]2CC[C@@H]1O	nt	13.3µM	nt	10.6µM	i	nt
O=C(NC1CCS(=O)(=O)C1)c1cccc(S(=O)(=O)N2CCCC2)c1 (configuration not stated)	i	i	i	i	i	i
N#C/C(=C\c1ccc(N2CCOCC2)cc1)c1ccccc1	i	15µM	?	21µM	i	i
CCOc1ccc(/C=c2\sc3nc(-c4ccco4)nn3c2=O)cc1OCC	i	i	i	i	i	i
COc1ccc2c(c1)sc(=NC(=O)CS(=O)(=O)c1ccc(F)cc1)n2C	i	20.6µM	i	?	i	i
Cc1c(O)c(CN(C)C)cc2c1oc(=O)c1ccccc12	i	?	?	i	i	i
COc1ccccc1-c1cc(C(=O)N/N=C/c2cccs2)c2ccccc2n1	i	?	i	?	i	i
O=S(=O)(O)c1ccc(O)c2cc(Nc3ccccc3)ccc12	i	i	i	i	nt	-73
Cc1ccc(C)c(N2CCN(C(=O)Cn3c(=O)oc4cc(S(=O)(=O)N5CCCC5)ccc43)CC2)c1	i	12µM	i	16µM	nt	i
Fc1ccccc1COc1ccc(Br)cc1CNCc1ccncc1	i	?	i	?	i	i
O=C(Oc1cccc2cccnc12)c1cccc(-n2cnnn2)c1	i	18µM	i	?	i	i
O=C(OCc1ccc(Cl)c(Cl)c1)c1cccnc1Cl	i	i	i	i	i	i
CCC(C)NC(=O)C1=CCN(S(=O)(=O)c2ccc(C)cc2)CC1 (configuration not stated)	i	i	i	i	nt	i
CC(=O)c1ccc(NC(=O)CN(C)S(=O)(=O)c2cnc[nH]2)cc1	nt	i	nt	i	i	nt
COc1ccc(CCNC(=O)NC23CC4CC(CC(C4)C2)C3)cc1	i	?	i	?	i	i
N#CC1=C(N)OC2=C(C(=O)CCC2)C12CCN(C(=O)OCc1ccccc1)CC2	i	i	i	i	i	i
Cc1ccccc1N1CCN(CCCN2C(=O)CC(=C(c3ccccc3)c3ccccc3)C2=O)CC1	i	23µM	i	?	i	i
CCOc1ccc(C(=O)N2CCN(Cc3cc(=O)n4nc(-c5cccc(OC)c5)sc4n3)CC2)cc1	nt	21µM	nt	?	i	nt

Screening results (PubChem BioAssay)
